Screening results as filed in PubChem BioAssay.
SMN2 splice up = qHTS Assay for Enhancers of SMN2 Splice Variant Expression. Potency, µM (series often up to 46.1 µM), without a hit: top-dose activity change, positive = activation, most hits filed as activators. AID 1458, 2008. 2.8% of 210,000 active. HEK293 SMN2-luciferase splicing reporter, luminescence, 30-36 h; further: % of control where 0% means no effect; nearly all actives have a fitted effect of over 55% in size
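qHTS luciferase splicing reporter: luminescence rises when SMN2 exon 7 is included in transfected HEK293 cells. Compound exposure lasted 30-36 h at 37C, with 4.5 mM final sodium butyrate as control, followed by a ONE-Glo read.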
ELG1 genotoxic = qHTS screen for small molecules that induce genotoxicity in human embryonic kidney (HEK293T) cells expressing luciferase-tagged ELG1; HEK293T ELG1-luciferase reporter, luminescence, 16 h; Potency, µM (doses to about 46 µM), inactives show top-dose activity change, positive = activation, hits mostly activators; 1.3% of 330,000 active; AID 504466, 2011; further: % of control where 0% means no effect; nearly all actives have a fitted effect of over 60% in size
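Genotoxic stress is detected as increased luminescence from luciferase-tagged ELG1 in HEK293T cells, measured with ONE-Glo after a 16 hr treatment at 37 °C.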
NPC1 promoter act = qHTS Assay for NPC1 Promoter Activators | AID 485313, 2010 | 2.4% of 320,000 active | Potency, µM (series often up to 9.22 µM), without a hit: at the highest dose activation, hits mostly activators | Huh7 NPC1 promoter luciferase reporter, 24 h; further: % of control where 0% means no effect; nearly all actives have a fitted effect of over 60% in size
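Readout is luciferase luminescence, reflecting NPC1 promoter activation in stably transfected Huh7 cells after 24 h compound exposure at 37 °C in reduced-serum medium with 10% FBS.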
Rab9 prom act = qHTS Assay for Rab9 Promoter Activators. Huh7 Rab9 promoter-luciferase reporter, luminescence, 24 h. Potency, µM (titrated, usually from 9.22 µM), inactives show top-dose activation, negative = inhibition, usual class: activators. 2.8% of 320,000 active. AID 485297, 2010; further: % of control where 0% means no effect; nearly all actives have a fitted effect of over 60% in size
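Rab9 promoter-driven luciferase in stably transfected Huh7 cells; 1500 cells/well rested 2 h, exposed to compound in DMSO for 24 h at 37 °C, 5% CO2. Luminescence read 10 min after adding luciferase reagent at ambient temperature.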
p53 reactivation = qHTS assay for re-activators of p53 using a Luc reporter; H1299 p53-A138V BP100-luciferase reporter, luminescence, 24 h; 0.063% of 320,000 active; Potency, µM (doses to about 92.2 µM), inactives show at the highest dose activity change, positive = activation, most hits filed as activators; further: % of control where 0% means no effect; nearly all actives have a fitted effect of over 45% in size
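p53-null H1299 cells stably carrying temperature-sensitive p53-A138V and a BP100-luciferase reporter were pinned with compounds (4-point, 1:5 series) and held 24 hrs at 37 deg C. Luminescence was read 10 min after detection reagent.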
FLuc counter = qHTS profiling assay for firefly luciferase inhibitor/activator using purifed enzyme and Km concentrations of substrates (counterscreen for miR-21 project); Luciferin 4-monooxygenase (Photinus pyralis), P08659; purified FLuc, Km substrates, luminescence inhibition; Potency, µM (series often up to 57.5 µM), for the others: at the highest dose activity change, negative = inhibition, usual class: inhibitors; 6.9% of 360,000 active;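 further: plate controls were vehicle for no effect and reference inhibitor for full effect; nearly all actives have a fitted effect of over 55% in size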
Target sequence (P08659 whole entry, looked up): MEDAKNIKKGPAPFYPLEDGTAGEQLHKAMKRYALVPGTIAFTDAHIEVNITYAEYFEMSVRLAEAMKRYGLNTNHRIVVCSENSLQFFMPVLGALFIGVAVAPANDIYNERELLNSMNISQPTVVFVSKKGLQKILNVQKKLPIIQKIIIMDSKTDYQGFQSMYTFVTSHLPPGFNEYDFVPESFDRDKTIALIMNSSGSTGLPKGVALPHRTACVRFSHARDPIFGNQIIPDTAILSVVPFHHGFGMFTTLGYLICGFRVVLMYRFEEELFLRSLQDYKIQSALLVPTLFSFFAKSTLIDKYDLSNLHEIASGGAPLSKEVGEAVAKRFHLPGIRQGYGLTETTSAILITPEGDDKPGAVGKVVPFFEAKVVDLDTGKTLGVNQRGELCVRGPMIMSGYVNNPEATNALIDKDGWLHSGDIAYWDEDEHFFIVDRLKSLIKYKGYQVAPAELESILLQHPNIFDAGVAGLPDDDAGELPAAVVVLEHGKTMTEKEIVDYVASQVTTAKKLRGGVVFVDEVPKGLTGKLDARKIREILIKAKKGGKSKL
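Purified P. pyralis luciferase (10nM final) with 10uM D-luciferin and 10uM ATP (Km levels) in 50mM Tris acetate pH 7.5, 10mM Mg acetate, 0.01% Tween-20, 0.05% BSA; qHTS 6-point titration, ~60 µM downward; luminescence read.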
* = called active by the depositor; ? = inconclusive; · = no result shown; [ ] = remark or other dose. An excerpt weighted towards active compounds, which were near 7.4% of everything screened. The call rests on the fitted dose curve; in most records, active means well fitted curve in the direction sought with a large enough effect; inconclusive means small, poorly fitted or top-dose-only effect, or another doubt; inactive means no such curve, though single readings can be large; an effect the other way counts as inactive or inconclusive. Potency means the concentration at half of the fitted maximal effect.

SMILES	SMN2 splice up	ELG1 genotoxic	NPC1 promoter act	Rab9 prom act	p53 reactivation	FLuc counter
CCCCC(CC)COCCCN (centres undefined)	1.2%	·	·	·	·	·
Cc1ccc(C)c(C(=O)COC(=O)CCN2C(=O)C3C4CCC(C4)C3C2=O)c1 (centres undefined)	·	2.4%	-5.4%	1.9%	·	12µM*
N#Cc1ccc(C(=O)Nc2ccc3c(c2)N(C2CCCC2)C(=O)c2ccccc2S3)cc1	·	·	·	·	·	7.8%
C/C(CC(=O)Nc1ccc(Cl)c(C(F)(F)F)c1)=N\NC(=O)c1cccc(O)c1	12.6%	-3.2%	-1.8%	0.3%	?	-11.9%
CCc1cccc(NC(=O)CSc2ncccc2C(=O)Oc2ccccc2Cl)c1	·	·	·	·	·	5.2%
Cc1cccc(-n2nnnc2SCc2csc(-c3ccccc3)n2)c1	-37.9%	-2.9%	-7.2%	-1.6%	28.5%	4.9%
O=C(O)COc1ccccc1/C=N/NC(=O)c1ccc(F)cc1	-5.7%	1.3%	-8.5%	9.7%	6.9%	9.53µM*
CCOC(=O)N1CCN(C(=O)c2cc(COc3c(F)cccc3F)on2)CC1	·	14.6µM*	2.24µM*	3.16µM*	?	8.49µM*
Cn1c(=O)c2c(nc(N3CCOCC3)n2Cc2ccccc2F)n(C)c1=O	16.6%	·	·	·	·	-1.8%
COc1ccc(C(=O)Nc2noc3ccccc23)cc1	?	·	·	·	·	0.239µM*
C=C(C)COc1ccc2c(C)c(CC(=O)N3C[C@H]4C[C@@H](C3)c3cccc(=O)n3C4)c(=O)oc2c1C	·	-1.6%	-9.6%	-12.5%	5.0%	?
CC(=O)c1ccc(N2CCN(c3ccc(NC(=O)c4cccs4)cc3C(=O)O)CC2)cc1	·	·	·	·	·	-11.3%
CCC(Sc1nnnn1C)C(=O)Nc1ccc(C(C)=O)cc1 (centres undefined)	?	18.4µM*	22.6%	?	21.1%	?
COC(=O)c1cc(-c2ccc(OC)cc2)n[nH]1	?	?	?	?	16.7%	26.9µM*
Cc1ccc2cccnc2c1	3.2%	·	·	·	·	·
Cc1ccc(-n2c(/C=C/c3c(C)n(C)c4ccccc34)nc3ccccc3c2=O)cc1	-0.2%	·	·	·	·	-1.7%
Cc1ccc(CNC(=O)Nc2ccccc2)n1C	·	7.8%	16.9%	25.6%	19.4%	19µM*
COc1ccc(CSc2nc3ccncc3n2CC(=O)Nc2cc(C)cc(C)c2)cc1	?	·	·	·	·	2.39µM*
Cc1ccc2oc(-c3cccc(NC(=S)NC(=O)c4cccs4)c3)nc2c1	0.8%[1.84 µM]	?	23.8%	21.9%	?	10.7µM*
Cn1c(=NC(=O)COc2ccccc2)sc2ccccc21	12.6µM*	-0.2%	3.55µM*	2µM*	12.3%	13.5µM*
Cc1ccc(Cn2c(C)c(CNCc3ccc(OC(C)C)cc3)c(C(=O)O)c2C)cc1	7.3%	·	·	·	·	-0.1%
CCc1ccccc1NC(=O)c1ccc(-c2csc(C)n2)cc1	·	?	3.55µM*	?	1.8%	?
Nc1nc(SCC(=O)Nc2cccc(S(=O)(=O)N3CCCCCC3)c2)n[nH]1	-10.2%	-1.0%	1.8%	-0.8%	18.7%	16.9µM*
Cc1cc(C)c(C(=O)COC(=O)C2CC3CCCC(C2)C3=O)c(C)c1 (centres undefined)	·	0.0%	2.1%	0.2%	-3.5%	-0.2%
COc1cccc2cc(-c3nc(-c4ccc(Cl)cc4)cs3)c(=O)oc12	·	·	·	·	·	5.4%
Cc1ccc(C(=O)Oc2oc(-c3ccccc3)nc2C=Nc2ccc(N(C)C)cc2)cc1	8.91µM*	?	?	?	?	13.5µM*
COc1ccc(Nc2cc(C(=O)NCc3cccnc3)c3ccccc3n2)c(OC)c1	-8.4%	-5.5%	0.8%	-9.1%	1.6%	10.7µM*
